# APOBEC3A inh: blocks human APOBEC3A ssDNA deamination; P31941; recombinant A3A, FAM/TAMRA ssDNA deamination fluorescence; inhibition, % at 20 µM; 0.41% of 330,000 active; AID 493011;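 active = at least 40% inhibition at 20 µM here, with at most 30% in a related deaminase screen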;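 also: plate controls were A3A with DMSO for no effect and wells lacking A3A enzyme for full effect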
# Yeast superoxide: yeast age-related superoxide inhibition as caloric restriction mimetic | S. cerevisiae aged cells, superoxide DHE fluorescence; active compounds read low | superoxide response (% of plate mean), % at 10 µM | 0.18% of 330,000 active;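 active = superoxide response under a set limit, about three screen SD below normal, cut at about 65% in these data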;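 also: yeast aged for seven days with compound at 30 °C before DHE staining; 100% = average MFI of all compound-treated wells on the plate with controls excluded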
# PfM18AAP inh-1: blocks P. falciparum M18 aspartyl aminopeptidase; recombinant PfM18AAP, H-Glu-NHMec fluorogenic cleavage; AID 1822; inhibition, % at 7.35 µM; 1.2% of 290,000 active;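 active = inhibition above the campaign mean inhibition over all tested compounds plus 3 SD, cut at about 28% in these data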;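 also: 0% = plate median of test compound wells and 100% = 2 mM ZnCl2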
# APOBEC3G inh: APOBEC3G (human) deaminase inhibition; recombinant A3G, ssDNA deamination FAM/TAMRA fluorescence; inhibition, % at 20 µM; 0.28% of 330,000 active;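 active = inhibition of at least 40% at 20 µM, with no more than 30% in the related APOBEC3A deaminase screen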;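 also: plate controls were DMSO wells with A3G for no effect and wells lacking A3G enzyme for full effect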
# Target sequence (Q9HC16 whole entry, looked up): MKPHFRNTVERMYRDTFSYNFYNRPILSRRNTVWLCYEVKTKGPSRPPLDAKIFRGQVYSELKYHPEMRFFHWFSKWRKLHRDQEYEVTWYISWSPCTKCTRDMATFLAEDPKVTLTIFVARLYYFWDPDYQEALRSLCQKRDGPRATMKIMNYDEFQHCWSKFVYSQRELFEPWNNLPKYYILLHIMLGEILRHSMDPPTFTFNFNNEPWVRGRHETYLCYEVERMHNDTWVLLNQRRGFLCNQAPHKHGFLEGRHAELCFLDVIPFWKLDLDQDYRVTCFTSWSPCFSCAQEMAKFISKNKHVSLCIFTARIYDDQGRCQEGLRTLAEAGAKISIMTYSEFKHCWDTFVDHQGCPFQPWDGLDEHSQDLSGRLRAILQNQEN
# PfG6PD inh: PfG6PD (Plasmodium falciparum) enzyme inhibition; PfGluPho enzyme, NADPH resazurin-diaphorase fluorescence; inhibition, % at 20 µM; 0.78% of 350,000 active;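 active = inhibition reaching at least a set limit at 20 µM in the primary screen, cut at about 59% in these data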;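 also: 0% = DMSO wells with substrate and 100% = DMSO wells lacking glucose-6-phosphate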
# PfM18AAP inh-2: PfM18AAP inhibition, confirmation. 28% of 2,400 active. inhibition, % at 7.35 µM. shares compounds with PfM18AAP inh-1. recombinant PfM18AAP, H-Glu-NHMec fluorogenic cleavage;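 active = mean inhibition over replicate wells above the hit cutoff set for the earlier primary screen, cut at about 29% in these data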;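 also: 0% = median of test compound wells and 100% = 2 mM ZnCl2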
# CTSL1 confirm: counter-screen for PFM18AAP inhibitors: confirmation of human cathepsin L inhibitors; purified cathepsin L1, Z-Leu-Arg-MCA fluorescence; AID 2178; 2,400 tested, under 10 active; inhibition, % at 5.96 µM; shares compounds with PfM18AAP inh-1;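 active = average inhibition across replicates above the hit cutoff set in the earlier primary screen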;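 also: 0% = median of test compound wells and 100% = Z-Phe-Ala-diazomethylketone 1 µM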
# Target sequence (P07711 whole entry, looked up): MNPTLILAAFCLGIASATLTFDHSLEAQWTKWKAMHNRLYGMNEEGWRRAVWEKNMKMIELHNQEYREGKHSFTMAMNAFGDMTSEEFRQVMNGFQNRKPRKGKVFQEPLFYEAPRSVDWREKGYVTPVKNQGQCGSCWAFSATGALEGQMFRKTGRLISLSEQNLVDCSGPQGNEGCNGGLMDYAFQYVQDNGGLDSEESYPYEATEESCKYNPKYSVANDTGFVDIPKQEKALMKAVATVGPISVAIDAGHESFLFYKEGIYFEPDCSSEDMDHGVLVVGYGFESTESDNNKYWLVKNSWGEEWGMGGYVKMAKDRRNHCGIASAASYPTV
# * = called active by the depositor; · = no result given. A selection: hits, their analogues and other compounds. The true share with any hit is near 2.4%.
SMILES,APOBEC3A inh,Yeast superoxide,PfM18AAP inh-1,APOBEC3G inh,PfG6PD inh,PfM18AAP inh-2,CTSL1 confirm
CC(Cl)C(=O)NNC(=O)CNS(=O)(=O)c1ccccc1 (stereo unspecified),-0.3,96.4,44.7*,-5.7,0.4,19.5,-1.4
COc1ccccc1C=NN1C(=O)CSC1=S,·,·,·,·,6.9,·,·
Clc1cnc(N/N=C/c2ccco2)c(Cl)c1,1.5,98.6,47.1*,-2.6,14.7,-29.5,-5.5
Cc1c(C(=O)N(C)C(C)c2ccccn2)oc2c(F)cccc12 (stereo unspecified),-2.0,89.6,13.1,-7.2,14.8,·,·
O=[N+]([O-])c1ccc(Cl)c(-c2ccc(/C=N/n3cnnc3)o2)c1,6.1,107.4,24.6,-1.8,7.9,·,·
Cc1nn(C)cc1-c1n[nH]c(=S)n1-c1ccc(F)cc1,2.7,91.1,35.3*,30.0,29.3,-8.8,-7.5
Cc1cc(C)nc(SCC(=O)N(C)CC(=O)Nc2c(Cl)cccc2Cl)n1,1.0,88.9,·,1.2,-12.9,·,·
Oc1ccc(/C=N/Nc2ccc(Cl)nn2)c(O)c1O,18.1,102.0,65.1*,31.0,44.9,49.0*,-0.8
Cc1cc(NNC(=O)Nc2cccc(Cl)c2)nc2c1c(C)nn2C,-3.0,92.9,39.0*,-13.2,·,27.8,2.8
CC1CCC(=O)N(CCC#N)CC1 (stereo unspecified),-5.4,94.1,5.4,-9.1,-7.7,·,·
CC(=O)c1ccc(NC(=O)C(Cc2ccccc2)n2cccc2)cc1 (stereo unspecified),-1.0,96.3,-3.6,4.4,-4.4,·,·
COc1ccc(-c2nnn(CC(=O)N(CC3CCCO3)C(C(=O)NC(C)(C)C)c3ccco3)n2)cc1OC (stereo unspecified),-2.5,97.0,-3.2,-7.0,12.1,·,·
N#CC1=C(N)Oc2n[nH]c(-c3cccnc3)c2C1c1ccc([N+](=O)[O-])o1 (stereo unspecified),5.9,104.2,33.1*,-11.4,52.1,-36.4,-5.4
N#Cc1c(Nc2ccccc2C(F)(F)F)s[nH]c1=O,-4.1,79.5,36.0*,-11.1,50.3,1.9,-6.2
O=C(O)c1cccc(CN2C(=O)SC(Nc3cccc4ccccc34)C2=O)c1 (stereo unspecified),-2.1,111.7,34.3*,-15.1,-6.3,-65.4,4.6
CC(=O)N1CCC(=NNC(=O)CSc2cc(C)c(Br)cc2C)CC1,0.1,96.4,-0.4,-3.3,-12.9,·,·
COc1cccc(CNS(=O)(=O)c2ccc3c(c2)C(C)(C)C(=O)N3C)c1,10.4,92.0,-15.1,4.6,-2.0,·,·
Cc1cc(NS(=O)(=O)c2ccc(Nc3nc(-c4ccc(O)cc4)cs3)cc2)no1,-2.5,105.5,43.0*,-9.0,-15.5,18.0,-3.7
COc1cc([N+](=O)[O-])ccc1-c1ccc(/C=N\n2cnnc2)o1,-3.0,98.3,44.5*,-6.0,4.4,-9.3,2.4
O=C(CSc1ncn[nH]1)c1ccccc1,·,88.8,41.9*,·,30.9,53.4*,-4.0
NC(=O)c1ccc(N2CCN(c3ccccc3O)CC2)c([N+](=O)[O-])c1,-4.0,104.7,36.4*,-5.7,-12.0,-7.9,-4.0
CCOc1ccccc1C(=O)N/N=C/c1coc2ccc(Cl)cc2c1=O,-2.7,97.7,33.2*,-8.1,-4.3,-22.2,2.2
COc1cccc(C=Nc2cccnc2)c1O,-6.0,94.1,5.1,-4.5,·,·,·
C[C@@H](NC(=O)c1[nH]cnc1C(=O)Nc1ccccc1F)c1ccccc1,·,·,·,·,16.4,·,·
COc1ccc(S(=O)(=O)N2CCCCC2)cc1NC(=O)CCNC(=O)c1ccco1,0.7,·,·,-5.5,-20.3,·,·
SMILES,APOBEC3A inh,Yeast superoxide,PfM18AAP inh-1,APOBEC3G inh,PfG6PD inh,PfM18AAP inh-2,CTSL1 confirm
CN(c1ccccc1)S(=O)(=O)c1ccc(C(=O)NNC(=O)c2ccccc2)cc1,-2.3,99.2,·,-5.2,-9.8,·,·
CC[n+]1c(/C=C(\C)SC)sc2ccccc21,1.4,99.6,44.1*,-5.0,-2.2,-24.9,3.5
O=C(O)c1ccc(O)c(N2C(=O)Nc3ccccc3N2O)c1,4.0,98.2,49.5*,-4.5,-11.2,11.9,0.4
CC1(C2(O)CCCCC2)NCCc2ccccc21 (stereo unspecified),1.3,·,·,1.7,-8.7,·,·
N#C/C(=C\c1c(N2CCOCC2)nc2ccccn2c1=O)C(=O)NC1CCS(=O)(=O)C1 (stereo unspecified),-1.3,94.1,4.8,-3.1,-9.1,·,·
Cc1cc(Br)ccc1NC(=O)c1sc2ncnc(N3CCN(c4ccccn4)CC3)c2c1C,0.2,95.4,2.0,-4.0,-12.4,·,·
Cc1ccc(C(=O)Sc2cccccc2=O)cc1,3.5,101.9,1.5,5.4,39.0,·,·
COc1ccc(OCC(=O)N2CCCC(CO)(CCOc3ccccc3)C2)cc1 (stereo unspecified),-3.9,73.4,1.1,-6.8,-3.2,·,·
N#CC1=C(N)SC(N)=C(C#N)C1Cc1ccccc1,-5.1,106.2,42.9*,47.5*,26.7,-9.2,0.9
COc1ccc(Nc2nc3c([nH]2)c(=O)[nH]c(=O)n3C)cc1,-5.7,96.9,35.0*,-4.8,2.1,11.6,1.3
O=C(Nc1ccc([N+](=O)[O-])cc1Cl)c1cccc([N+](=O)[O-])c1,·,·,·,·,5.2,·,·
C=CCn1c(-c2ccoc2)n[nH]c1=S,-3.0,102.6,48.6*,32.2,-11.8,-19.7,-1.2
O=C(O)c1ccc(Cn2cc(/C=C\[N+](=O)[O-])c3ccccc32)o1,-1.5,103.6,39.3*,-3.2,-13.8,-29.2,-3.8
COc1cc(C2Nc3cccc4cccc(c34)N2)ccc1O,-2.6,96.5,46.0*,6.1,53.9,14.7,-0.9
CCc1nnc(NC(=O)CN2C(=O)/C(=C/c3cc(OC)c(OC)c(OC)c3)SC2=S)s1,-1.8,83.2,33.1*,-4.9,9.5,-16.6,1.2
CCOc1ccc(S(=O)(=O)Nc2ncn[nH]2)cc1,-3.6,92.2,46.4*,-8.8,3.4,32.6*,-4.5
COc1ccc(NC(=O)CN(C)C(=O)C2CCCO2)cc1 (stereo unspecified),-1.5,91.6,·,-4.9,0.5,·,·
N/C(=N\N=C\c1ccc(O)c(O)c1)c1nonc1N,4.4,95.2,42.7*,0.8,-11.3,25.4,2.6
CCC(C)N(C(=O)COC(=O)c1ccc(=O)n(Cc2ccccc2)n1)C1CCS(=O)(=O)C1 (stereo unspecified),-1.3,102.8,·,-5.6,-7.2,·,·
Cc1cccc(N(O)C(=O)Nc2cccc(Cl)c2)c1,-3.8,93.0,23.8,-20.8,48.1,·,·
O=c1cc(-c2ccc(O)c(O)c2)oc2cc(O)c(C3OC(CO)C(O)C(O)C3O)c(O)c12 (stereo unspecified),-0.5,126.4,68.4*,-7.3,12.3,33.9*,1.6
CCCOc1ccc(N2C(=O)CC(SC(=NCC)NCC)C2=O)cc1 (stereo unspecified),7.0,112.5,2.8,-1.5,-8.1,·,·

# High-throughput results deposited in PubChem by several laboratories.
